61 compounds from PubChem BioAssay AID624138 (Broad Institute, 2012) can be followed below.

SMILES strings stand for the structures. About 35 (0.2%) of roughly 17,000 compounds were called active. This is one part of a sample in which actives are shown more often than they occur.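 How the source made its calls: active means compounds whose four printed spots each show fluorescence over background unusually high for their array block, chance value under 7%; inactive means the rest.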

Chain of Signal transducer and activator of transcription 3 (Homo sapiens) (P40763 whole entry, looked up): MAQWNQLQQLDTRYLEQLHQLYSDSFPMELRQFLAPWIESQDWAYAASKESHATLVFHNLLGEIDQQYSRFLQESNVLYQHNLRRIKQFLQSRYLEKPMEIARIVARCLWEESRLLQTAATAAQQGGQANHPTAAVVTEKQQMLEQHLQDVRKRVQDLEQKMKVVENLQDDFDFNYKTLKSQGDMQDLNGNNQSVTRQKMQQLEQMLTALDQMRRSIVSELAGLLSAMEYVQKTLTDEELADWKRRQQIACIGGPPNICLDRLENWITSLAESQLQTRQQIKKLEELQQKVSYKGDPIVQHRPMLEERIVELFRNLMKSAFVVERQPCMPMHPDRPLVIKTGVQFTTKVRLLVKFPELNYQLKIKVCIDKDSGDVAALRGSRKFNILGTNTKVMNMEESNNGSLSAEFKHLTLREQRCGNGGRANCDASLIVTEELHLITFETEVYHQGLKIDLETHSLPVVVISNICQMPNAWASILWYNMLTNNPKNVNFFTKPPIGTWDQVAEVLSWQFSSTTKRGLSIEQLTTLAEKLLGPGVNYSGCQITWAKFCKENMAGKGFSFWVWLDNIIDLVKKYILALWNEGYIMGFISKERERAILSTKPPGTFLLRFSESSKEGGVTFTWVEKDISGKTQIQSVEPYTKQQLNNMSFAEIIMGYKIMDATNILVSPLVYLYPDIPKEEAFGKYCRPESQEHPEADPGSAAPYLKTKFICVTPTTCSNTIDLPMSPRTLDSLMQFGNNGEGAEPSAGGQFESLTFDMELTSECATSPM

The experiment concerns the target Signal transducer and activator of transcription 3 (Homo sapiens) (UniProt P40763). Nature of the experiment: STAT3 binders, primary screen, biochemical, small molecule microarray, single point, set 2 (AID 624138). The conditions noted are these: His-STAT3 binding, anti-His fluorescence.
As to `CC1(C)CC[C@@]2(C(=O)O)C(C1)C1=CCC3[C@@]4(C)CC[C@H](O)C(C)(C)C4CC[C@@]3(C)[C@]1(C)C[C@H]2O` (stereo partly specified), the outcome was inactive.

In the case of `Cc1cc(OCC(=O)Nc2ccccc2C(N)=O)cc(C)c1Br`, the compound was called inactive.

For the compound `C[C@@H]1CCCCO[C@@H](CN(C)Cc2ccncc2)[C@H](C)CN([C@@H](C)CO)C(=O)c2cc(N(C)C)ccc2O1`, the result was inactive.

With `C[C@@H]1CN([C@H](C)CO)C(=O)CCCn2cc(nn2)CO[C@@H]1CN(C)C(=O)Nc1ccc2c(c1)OCO2`, the compound was classed as inactive.

`C[C@@H]1CN([C@H](C)CO)C(=O)c2cccc(NC(=O)Nc3cccc4ccccc34)c2O[C@@H]1CN(C)C(=O)Nc1cccc2ccccc12`: the compound was called inactive.

As to `O=[N+]([O-])c1ccc(NCCNS(=O)(=O)c2ccc(Br)cc2)c(C(F)(F)F)c1`, the call was inactive.

Take `Oc1cc(O)c2c(c1)OC(c1ccc(O)c(O)c1)C(O)C2` (stereo unspecified): the call was inactive.

For `C[C@@H]1CN([C@H](C)CO)C(=O)CCCn2nncc2CO[C@@H]1CN(C)C`, the compound was called inactive.

Turning to `NC(=O)CSc1nnc(-c2ccccc2F)n1-c1ccccc1`, the compound was classed as inactive.

As to `CNC[C@@H]1Oc2ccc(NC(=O)CCC(F)(F)F)cc2C(=O)N([C@@H](C)CO)C[C@@H]1C`, the compound was classed as inactive.

In the case of `O=C(Nc1cccc(OCC(=O)N2CCOCC2)c1)C1CCCCC1`, the call was inactive.

For `CC(=O)c1c(C)n(CC(=O)O)c2ccccc12`, the call was inactive.

Consider `C[C@H](CO)N1C[C@H](C)[C@@H](CN(C)S(=O)(=O)c2cn(C)cn2)Oc2ccc(NS(=O)(=O)c3cn(C)cn3)cc2C1=O`, for which the compound was called inactive.

As to `C[C@@H]1CCCCO[C@@H](CN(C)C(=O)Cc2ccccc2)[C@H](C)CN([C@@H](C)CO)C(=O)c2cc(NC(=O)Nc3ccc(F)cc3)ccc2O1`, the result was inactive.

With `CCCN(C)C[C@@H]1Oc2ncc(C#Cc3ccccc3)cc2C(=O)N([C@H](C)CO)C[C@@H]1C`, the compound was called inactive.

As to `Cc1noc(C)c1S(=O)(=O)Nc1ccc2c(c1)C(=O)N([C@H](C)CO)C[C@H](C)[C@H](CN(C)C(=O)CCC(F)(F)F)OCCCC[C@H](C)O2`, the compound was classed as inactive.

For the compound `C[C@H](CO)N1C[C@H](C)[C@H](CN(C)C(=O)CCC(F)(F)F)OCCCC[C@H](C)Oc2ccc(NS(C)(=O)=O)cc2C1=O`, the compound was classed as active.

As to `O=C(NCc1ccco1)c1nc2ncccn2n1`, the compound was classed as inactive.

On to `CNC[C@@H]1Oc2c(NC(=O)C3CCOCC3)cccc2C(=O)N([C@@H](C)CO)C[C@H]1C`, for which the compound was classed as inactive.

On to `CCOC(=O)c1c(CN2CCOCC2)nc2c3ccccc3ccn12`, for which the result was inactive.

In the case of `COc1ccc(CCN2C(=O)[C@@]3(Cc4ccccc42)c2ccccc2C(=O)N(Cc2ccccc2C(F)(F)F)[C@H]3c2ccc(CO)cc2)cc1`, the result was inactive.

For `Cc1noc(C)c1NC(=O)Nc1ccc2c(c1)C(=O)N([C@@H](C)CO)C[C@H](C)[C@H](CN(C)Cc1ccc(C(=O)O)cc1)OCCCC[C@@H](C)O2`, the compound was classed as inactive.

`C[C@H](CO)N1C[C@H](C)[C@H](CN(C)Cc2ccncc2)Oc2ccc(N(C)C)cc2C1=O`: the outcome was inactive.

For the compound `C[C@H]1CN([C@@H](C)CO)C(=O)c2cc(NC(=O)Cn3cnnn3)ccc2O[C@@H]1CN(C)CC1CCCCC1`, the compound was called inactive.

With `C[C@H]1CN([C@@H](C)CO)C(=O)Cc2cc(NC(=O)Nc3ccccc3)ccc2O[C@H]1CN(C)Cc1ccncc1`, the compound was classed as inactive.

Turning to `Cc1cc(O)c2c(c1)C(=O)OC2c1c(O)cccc1O` (stereo unspecified), the compound was called inactive.

For `CO[C@H]1O[C@H](CO)[C@@H](OC(=O)Nc2ccccc2-c2ccccc2)[C@H](OC(=O)Nc2ccccc2)[C@H]1OC(=O)Nc1ccccc1`, the result was inactive.

As to `CC(=O)n1cc([C@@H]2C=C(C(=O)N3CCN(Cc4ccc5c(c4)OCO5)CC3)O[C@H](OCc3ccc(CO)cc3)C2)c2ccccc21`, the call was inactive.

For `Cc1noc(C)c1S(=O)(=O)Nc1ccc2c(c1)C(=O)N([C@@H](C)CO)C[C@@H](C)[C@H](CN(C)C(=O)NC(C)C)OCCCC[C@@H](C)O2`, the compound was called inactive.

On to `Cc1noc(C)c1NC(=O)Nc1ccc2c(c1)C(=O)N([C@@H](C)CO)C[C@H](C)[C@H](CN(C)S(=O)(=O)c1cn(C)cn1)OCCCC[C@@H](C)O2`, for which the outcome was inactive.

Regarding `C[C@@H]1CN([C@H](C)CO)C(=O)c2cccc(NS(=O)(=O)c3cccs3)c2O[C@@H]1CN(C)C(=O)Nc1cccc2ccccc12`, the outcome was inactive.

On to `CC(C)NC(=O)Nc1ccc2c(c1)C(=O)N([C@@H](C)CO)C[C@@H](C)[C@H](CN(C)S(=O)(=O)c1ccccc1)OCCCC[C@@H](C)O2`, for which the compound was called inactive.

Turning to `CC(=O)Nc1ccc(NC(=O)CC2C(=O)Nc3ccccc3N2C(C)=O)cc1` (stereo unspecified), the outcome was inactive.

For `COc1ccc2c(c1)C(=O)CC(c1ccccc1)O2` (stereo unspecified), the result was inactive.

Regarding `Cc1ccc2[nH]c(C)c(CCNC(=O)Nc3ccc(Cl)cc3)c2c1`, the compound was classed as inactive.

For the compound `C[C@@H]1CN([C@H](C)CO)C(=O)c2cccc(NC(=O)C3CCOCC3)c2O[C@H]1CN(C)S(=O)(=O)c1ccc(Cl)cc1`, the outcome was inactive.

As for `COc1ccc(S(=O)(=O)Nc2ccc3c(c2)CC(=O)N([C@H](C)CO)C[C@H](C)[C@H](CN(C)CC2CC2)O3)cc1`, the call was inactive.

For the compound `Cc1noc(C)c1S(=O)(=O)N(C)C[C@H]1Oc2c(NC(=O)c3cnccn3)cccc2C(=O)N([C@H](C)CO)C[C@H]1C`, the call was inactive.

As to `C/C(=C/CC[C@@H](CO)[C@H]1CC[C@@]2(C)[C@@H]3CC[C@H]4C(C)(C)[C@@H](O[C@@H]5O[C@H](CO)[C@@H](O)[C@H](O)[C@H]5O)C[C@H](O)[C@@]45C[C@@]35CC[C@]12C)CO`, the call was inactive.

As to `O=C(C1=C[C@@H](c2ccccc2)C[C@@H](OCCCCO)O1)N1CCN(Cc2ccccc2)CC1`, the outcome was inactive.

Consider `C=C1C[C@@H]2COC(=O)[C@]2(Cc2ccc3ccccc3c2)C1`, for which the result was inactive.

As for `O=C(OC1OC(CO)C(O)C(O)C1O)c1c(O)cc(O)cc1/C=C/c1ccccc1` (stereo unspecified), the compound was called inactive.

For the compound `COc1ccc(CN(C)C[C@@H]2Oc3ccc(NC(=O)Nc4ccc(OC)cc4)cc3CC(=O)N([C@H](C)CO)C[C@H]2C)cc1`, the compound was classed as inactive.

Turning to `C[C@@H]1CCCCO[C@H](CN(C)C(=O)CCCN(C)C)[C@H](C)CN([C@@H](C)CO)C(=O)c2cc(NS(=O)(=O)c3ccccc3)ccc2O1`, the result was inactive.

For `C[C@@H]1CCCCO[C@@H](CN(C)C(=O)CCCN(C)C)[C@@H](C)CN([C@H](C)CO)C(=O)c2cc(NC(=O)CCCN(C)C)ccc2O1`, the result was inactive.

Take `CNC[C@H]1Oc2ccc(NC(=O)CCC(F)(F)F)cc2C(=O)N([C@@H](C)CO)C[C@H]1C`: the outcome was inactive.

Regarding `CCCCCc1ccc(/C=C/C(=O)Nc2ccccc2C(=O)O)cc1`, the call was inactive.

In the case of `CC(Sc1nc2ccccc2[nH]1)c1nc2ccccc2[nH]1` (stereo unspecified), the outcome was inactive.

Take `C[C@H]1CCCCO[C@H](CN(C)C)[C@@H](C)CN([C@@H](C)CO)C(=O)c2cc(NC(=O)CCCN(C)C)ccc2O1`: the outcome was inactive.

As to `COC(=O)CSc1nnc(-c2ccc(Cl)cc2)n1-c1ccc(Br)cc1`, the outcome was inactive.

On to `C[C@@H]1CN([C@H](C)CO)C(=O)Cc2cc(NC(=O)C3CC3)ccc2O[C@H]1CN(C)Cc1ccc(Cl)c(Cl)c1`, for which the compound was classed as inactive.

Turning to `COc1ccc(NC(=O)CN(C)S(=O)(=O)c2ccccc2)cc1OC`, the call was inactive.

`C#CCN1C(Cc2ccccc2)C(=O)O[C@H](C2CCCCC2)[C@@H]1/C=C/C1CC1` (stereo partly specified): the compound was classed as inactive.

Take `C[C@@H]1CN([C@H](C)CO)C(=O)Cc2cc(N(C)C)ccc2O[C@@H]1CN(C)Cc1ccccc1`: the compound was called inactive.

For the compound `C[C@H]1CN([C@@H](C)CO)C(=O)c2cccc(NC(=O)C3CCOCC3)c2O[C@@H]1CN(C)C`, the compound was called inactive.

Consider `CC1(C)CC(=O)c2ccc(O)cc2O1`, for which the compound was classed as inactive.

On to `C[C@@H]1CN([C@@H](C)CO)C(=O)CCCn2cc(nn2)CO[C@H]1CN(C)C(=O)Nc1ccc(N2CCCCC2)cc1`, for which the result was inactive.

In the case of `Cc1noc(C)c1S(=O)(=O)N(C)C[C@H]1Oc2ccc(NC(=O)Cc3ccccc3)cc2CC(=O)N([C@@H](C)CO)C[C@H]1C`, the compound was classed as inactive.

As to `COc1ccccc1NC(=O)CNC(=O)c1ccc(C)cc1`, the compound was called inactive.

Turning to `CC(C)NC(=O)Nc1ccc2c(c1)C(=O)N([C@H](C)CO)C[C@H](C)[C@@H](CN(C)C)OCCCC[C@H](C)O2`, the compound was classed as inactive.

Turning to `CCn1c(SCC(=O)Nc2sc3c(c2C#N)CCCC3)nnc1-c1ccccc1O`, the result was inactive.
